Screening data from PubChem BioAssay.
JMJD2A Tudor – blocks the human JMJD2A Tudor domain. Potency, µM (series often up to 114 µM), most hits filed as inhibitors. AlphaScreen JMJD2A-Tudor / H3K4me3 peptide binding. AID 504339. O75164. actives 4.4% (n = 390,000); note: nearly all actives have a fitted effect of over 50% in size
G9a inh – blocks human histone lysine methyltransferase G9a; Q96KQ7; G9a H3K9 monomethylation, AlphaScreen, 2 h; Potency, µM (series often up to 102 µM), hits mostly inhibitors; actives 8.8% (n = 350,000); AID 504332; note: nearly all actives have a fitted effect of over 75% in size
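AlphaScreen detection with an anti-monomethyl H3K9 antibody quantified product after a 2 h room-temperature reaction containing 500 nM biotinylated H3K9 peptide, 20 µM SAM and 20 nM enzyme, which had been preincubated 15 min with compound.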
BAZ2B block – inhibitors of human BAZ2B bromodomain. Q9UIF8. AlphaScreen BAZ2B-H3K14Ac peptide displacement. Potency, µM (highest dose often 114 µM), actives largely listed as inhibitors. actives 4.4% (n = 360,000); note: nearly all actives have a fitted effect of over 60% in size
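BAZ2B (50 nM) with biotin-H3(5-23)K14Ac peptide (50 nM) in PBS pH 7.4, 0.01% Tween-20, preformed 30 min, then compound 30 min at room temperature; top concentration 110uM. AlphaScreen streptavidin donor/nickel chelate acceptor beads (10 ug/mL final), 20 min dark, signal read.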
Six1-Eya2 inh – Six1/Eya2 interaction inhibition. AlphaScreen GST-Six1/His-Eya2 binding, biochemical; hits give low values. activity change, % (no concentration beside the values). actives 0.56% (n = 360,000). AID 651725; in the data active = activity change below about -65%; inconclusive = mostly about -30% to -63%
Target sequence (O00167 whole entry, looked up): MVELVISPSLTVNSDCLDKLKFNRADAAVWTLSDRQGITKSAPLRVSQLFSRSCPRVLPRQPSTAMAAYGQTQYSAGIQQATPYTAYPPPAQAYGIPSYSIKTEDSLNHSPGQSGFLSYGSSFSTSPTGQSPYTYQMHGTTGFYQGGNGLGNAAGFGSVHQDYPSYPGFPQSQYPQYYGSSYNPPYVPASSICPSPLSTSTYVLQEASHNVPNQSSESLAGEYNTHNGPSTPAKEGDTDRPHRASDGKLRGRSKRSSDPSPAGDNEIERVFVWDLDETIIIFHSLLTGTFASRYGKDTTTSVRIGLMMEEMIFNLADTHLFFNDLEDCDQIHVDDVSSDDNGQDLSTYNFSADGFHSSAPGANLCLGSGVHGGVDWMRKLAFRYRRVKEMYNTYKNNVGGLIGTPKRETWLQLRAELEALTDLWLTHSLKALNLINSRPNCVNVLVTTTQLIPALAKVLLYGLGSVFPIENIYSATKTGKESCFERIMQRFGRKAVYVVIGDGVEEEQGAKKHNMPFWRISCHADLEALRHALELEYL
Target sequence (Q15475 whole entry, looked up): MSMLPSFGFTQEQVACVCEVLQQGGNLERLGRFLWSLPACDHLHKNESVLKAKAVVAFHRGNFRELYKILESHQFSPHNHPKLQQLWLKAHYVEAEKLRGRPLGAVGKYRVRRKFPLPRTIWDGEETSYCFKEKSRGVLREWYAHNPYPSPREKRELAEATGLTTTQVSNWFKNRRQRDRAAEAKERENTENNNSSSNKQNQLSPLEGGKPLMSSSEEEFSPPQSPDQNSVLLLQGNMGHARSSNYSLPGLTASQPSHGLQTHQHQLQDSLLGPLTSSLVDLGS
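AlphaScreen with GST-Six1 and His-Eya2 (5X mix: 250 nM and 500 nM), glutathione donor and nickel acceptor beads; buffer 50 mM Tris pH 8.0, 300 mM NaCl, 1 mM TCEP; 1 h at 37 C in the dark.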
HP1b chromo inh – blocks HP1-beta chromodomain binding to methylated histone tails; P83916; AlphaScreen HP1-beta / biotin-H3K9me3 peptide binding; Potency, µM (titrated, usually from 114 µM), most hits filed as inhibitors; actives 0.56% (n = 390,000); AID 540317; note: nearly all actives have a fitted effect of over 70% in size
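Compound inhibition of the preformed complex between 50 nM HP1-beta and 50 nM biotinylated H3K9me3 peptide was read by AlphaScreen. Buffer was PBS pH 7.4 with 0.01% Tween-20. Incubations ran 30 min at room temperature, with 10 ug/mL donor/acceptor beads.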
CtBP-E1A blk – CtBP/E1A binding inhibition. actives 0.49% (n = 340,000). AID 651724. activity change, % (concentration not given with the values). AlphaScreen GST-E1A/His-CtBP binding, 1536-well; hits give low values; in the data active = activity change below about -65%; inconclusive = mostly about -30% to -63%
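Homogeneous bead-based format: GST-tagged E1A captured on glutathione donor beads, His-tagged CtBP on nickel acceptor beads; compounds precede bead addition by 2 h at 37 °C.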
Hits are given with their value; [ ] = remark or other dose. Most compounds without a hit are left out; they make up all but 10% or so of the library. Unless noted, calls come from the whole dose curve; as a rule, active = well fitted inhibition curve with a large enough effect; inconclusive = small, poorly fitted or top-dose-only effect; inactive = no such curve, though single readings can be large or run the other way.

For Cc1cc(O)c(-c2cc(O)c(C)cc2O)cc1O the results were JMJD2A Tudor 5µM, G9a inh 2µM, BAZ2B block 50µM, Six1-Eya2 inh inactive and HP1b chromo inh 1.8µM.
`CCCNC(=O)C(Cc1ccccc1)NC(=O)c1ccc(-c2ccccc2)cc1` (centres undefined) gave JMJD2A Tudor inactive, G9a inh inactive[0.501 µM], BAZ2B block inactive, Six1-Eya2 inh inactive, HP1b chromo inh inactive and CtBP-E1A blk inactive.
`c1ccc(NNC2=NCCCCC2)cc1` gave JMJD2A Tudor inactive, G9a inh 2.5µM, BAZ2B block inactive, Six1-Eya2 inh inactive and HP1b chromo inh inactive.
Cc1ccc(SC(c2ccc(C)cc2)C(Cn2cncn2)C(=O)c2ccccc2)cc1 (centres undefined) was read as JMJD2A Tudor inactive, G9a inh inactive, BAZ2B block inactive, Six1-Eya2 inh inactive, HP1b chromo inh inactive and CtBP-E1A blk inactive.
Screening CN(C)c1ccc(C2C=C(c3ccc(Cl)cc3OC(F)F)Nc3ncnn32)cc1 (centres undefined) returned JMJD2A Tudor 45µM, G9a inh 35µM, BAZ2B block inconclusive, Six1-Eya2 inh inactive, HP1b chromo inh inactive and CtBP-E1A blk inactive.
`CCC(C)NC(=O)CSc1nc2c(sc3ccccc32)c(=O)n1Cc1ccccc1Cl` (centres undefined) gave JMJD2A Tudor inactive, G9a inh inactive, BAZ2B block inactive and HP1b chromo inh inactive.
Screening S=c1nc(-c2ccccc2)n(Cc2ccco2)c2c1CCCC2 returned G9a inh inconclusive and BAZ2B block inactive.
Nc1ccn(C2OC(CO)C(O)C2F)c(=O)n1 (centres undefined) was read as Six1-Eya2 inh inactive and CtBP-E1A blk inactive.
`COc1ccc(OC)c(NC(=O)COc2ccc3c(c2)CCC3)c1` gave JMJD2A Tudor inactive, G9a inh inconclusive, BAZ2B block inactive, Six1-Eya2 inh inactive, HP1b chromo inh inactive and CtBP-E1A blk inactive.
Screening Cc1cccc(Cn2c(SCCN3CCOCC3)nc3c2c(=O)n(C)c(=O)n3C)c1 returned JMJD2A Tudor inactive, G9a inh 45µM, BAZ2B block inactive, Six1-Eya2 inh inactive, HP1b chromo inh inactive and CtBP-E1A blk inactive.
`O=C(NC1CCCC1)N[C@@H]1CC[C@@H](CC(=O)N2CCOCC2)O[C@@H]1CO` gave Six1-Eya2 inh inactive and CtBP-E1A blk inactive.
Screening O=C(CC1Nc2ccccc2NC1=O)Nc1ccc2c(c1)OCO2 (centres undefined) returned JMJD2A Tudor inactive, G9a inh 13µM, BAZ2B block inactive, Six1-Eya2 inh inactive, HP1b chromo inh inactive and CtBP-E1A blk inactive.
O=C(CN1C(=O)/C(=C2/SC(=S)N(CCS(=O)(=O)O)C2=O)c2ccccc21)Nc1cccc(Br)c1 was read as JMJD2A Tudor 45µM, Six1-Eya2 inh inconclusive, HP1b chromo inh 50µM and CtBP-E1A blk inactive.
Screening CC(=O)Nc1ccc(NC(=O)C2CCN(S(=O)(=O)c3ccc4c(c3)OCCO4)CC2)cc1 returned JMJD2A Tudor inactive, G9a inh 18µM, BAZ2B block inactive, Six1-Eya2 inh inactive, HP1b chromo inh inactive and CtBP-E1A blk inactive.
Screening Cc1cc(C)nc(Nc2ncc(O)n2-c2ccccc2)n1 returned JMJD2A Tudor 56µM, G9a inh inactive, BAZ2B block inactive, Six1-Eya2 inh inactive, HP1b chromo inh inactive and CtBP-E1A blk inactive.
For CN1CCc2c(sc(NC(=O)c3ccc([N+](=O)[O-])o3)c2C(N)=O)C1 the results were JMJD2A Tudor inconclusive, G9a inh 35µM, BAZ2B block 35µM, Six1-Eya2 inh inconclusive, HP1b chromo inh inactive and CtBP-E1A blk inactive.
For COc1ccc2c3c(c(=O)oc2c1)C1O[C@](CCCCN2C(=O)c4ccccc4C2=O)(Cc2cc(OC)c(OC)cc21)O3 the results were BAZ2B block inactive[22.9 µM].
`O=c1cnc2cnc(N3CCOCC3)nc2n1Cc1ccc(F)cc1` gave G9a inh inactive[12.7 µM].
For CC(=O)Nc1cccc(C(=O)Nc2cccc3ncccc23)c1 the results were JMJD2A Tudor inactive, G9a inh 45µM, BAZ2B block inactive, Six1-Eya2 inh inactive, HP1b chromo inh inactive and CtBP-E1A blk inactive.
`COc1ccccc1/C=C/C=N/n1c(COc2ccccc2)n[nH]c1=S` gave JMJD2A Tudor inconclusive, G9a inh 3.55µM, BAZ2B block inactive, Six1-Eya2 inh inactive, HP1b chromo inh inactive and CtBP-E1A blk inactive.
Screening COc1ccc([N+](=O)[O-])c(OC)c1C(=O)NC(=O)Nc1c(F)c(F)c(F)c(F)c1F returned JMJD2A Tudor inactive, G9a inh inactive, BAZ2B block inactive, Six1-Eya2 inh inactive and HP1b chromo inh inactive.
Cc1ccc2c(Cl)cc(Cl)c(OCC(=O)NCc3ccco3)c2n1 was read as G9a inh inactive[12.7 µM] and BAZ2B block 39.8µM.
For Cc1cc(C)n(CCNC(=O)CC2C(=O)NCCN2Cc2ccccc2C(F)(F)F)n1 (centres undefined) the results were JMJD2A Tudor inactive, G9a inh 45µM, BAZ2B block inactive, Six1-Eya2 inh inactive, HP1b chromo inh inactive and CtBP-E1A blk inactive.
Screening O=C(CCc1ccccc1)N(Cc1cccnc1)c1nc2c(F)cc(F)cc2s1 returned JMJD2A Tudor inactive, G9a inh inactive, BAZ2B block inactive and HP1b chromo inh inactive.
`COc1ccc(C(=O)Nc2ccc(-c3ccc(C)o3)cc2)cc1S(=O)(=O)N1CCOCC1` gave JMJD2A Tudor inactive, G9a inh inconclusive, BAZ2B block inactive, Six1-Eya2 inh inactive, HP1b chromo inh inactive and CtBP-E1A blk inactive.
CCC1CCCCN1C(=O)CCn1ccnc1 (centres undefined) was read as JMJD2A Tudor inactive, G9a inh inactive[12.7 µM], BAZ2B block inactive, Six1-Eya2 inh inactive, HP1b chromo inh inactive and CtBP-E1A blk inactive.
For O=C(COc1ccc(Cl)cc1Cl)NCc1ccco1 the results were JMJD2A Tudor inactive, G9a inh 56.2µM, BAZ2B block inactive, Six1-Eya2 inh inactive, HP1b chromo inh inactive and CtBP-E1A blk inactive.
`COc1ccc(/C=C2\C(=O)NC(=S)N2C(=O)c2ccc(F)cc2)cc1` gave JMJD2A Tudor inconclusive, G9a inh inconclusive, BAZ2B block 56µM, Six1-Eya2 inh inactive, HP1b chromo inh inactive and CtBP-E1A blk inactive.
For CC(=O)Nc1cc(O)c2nonc2c1O the results were JMJD2A Tudor 25.1µM and HP1b chromo inh inconclusive.
CN(Cc1cccnc1)C(=O)CNC(=O)c1ccc(Cl)cc1Cl was read as JMJD2A Tudor inactive, G9a inh inactive, BAZ2B block inactive, Six1-Eya2 inh inactive, HP1b chromo inh inactive and CtBP-E1A blk inactive.
